This is a sample that favours compounds with a hit; in the whole collection about 10% have one here.
HPGD block – HPGD (human) dehydrogenase inhibition | P15428 | purified HPGD, NADH fluorescence kinetic, PGE2 substrate | Potency, µM, hits mostly inhibitors | hit rate 4.3% among 150,000 | AID 894
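NADH formation kinetics: reaction with 30 uM PGE2 and 1 mM NAD+ (final), 20 nM enzyme, Tris-HCl pH 8 with Tween 20, after 15 min compound preincubation at room temperature. Fluorescence change, last versus first of five reads.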
LMNA splice mod – modulators of lamin A splicing. HeLa LMNA splicing GFP/RFP minigene ratio, 48 h. Potency, µM (doses to about 46.1 µM), actives largely listed as inhibitors. hit rate 0.01% among 200,000; active = well fitted inhibition curve with a large enough effect in the signal ratio, with a control signal flat, not every such curve was filed as active; inconclusive = small, poorly fitted or top-dose-only effect, or effect the other way, or a change in a side signal; the % refers to the signal ratio
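Read-out is the ratio of GFP to DsRed2 object intensity, acquired by 488 nm laser-scanning cytometry on HeLa lamin A-EGFP minigene reporter cells. Compound incubation 48 hrs at 37 °C in Opti-MEM with 2% FBS; DMSO 0.5% final.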
PNC assembly inh – inhibitors of perinucleolar compartment assembly; PC3M PTB-GFP, PNC prevalence imaging, 16 h; stronger effect = lower value; hit rate 3.1% among 140,000; activity change (PNC), negative = inhibition, % at 10 µM;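 active = readout at or below -70, meaning at least 70% loss of cells showing the perinucleolar compartment, a nuclear body marking cancer cells; inconclusive = readout between -30 and a set limit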
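Read-out is percentage of cells bearing a perinucleolar compartment, from automated 20x imaging of fixed, Hoechst-stained PC3M PTB-GFP cells. Cells were seeded 4 h, then exposed 16 h to compound (23 nl of library stock) in duplicate plates.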
ALDH1A1 inh – ALDH1A1 (human) enzyme inhibition; P00352; Purified ALDH1A1, NADH fluorescence, propionaldehyde substrate; Potency, µM (highest dose often 75.3 µM), actives largely listed as inhibitors; hit rate 7.3% among 220,000
Target sequence (P00352 whole entry, looked up): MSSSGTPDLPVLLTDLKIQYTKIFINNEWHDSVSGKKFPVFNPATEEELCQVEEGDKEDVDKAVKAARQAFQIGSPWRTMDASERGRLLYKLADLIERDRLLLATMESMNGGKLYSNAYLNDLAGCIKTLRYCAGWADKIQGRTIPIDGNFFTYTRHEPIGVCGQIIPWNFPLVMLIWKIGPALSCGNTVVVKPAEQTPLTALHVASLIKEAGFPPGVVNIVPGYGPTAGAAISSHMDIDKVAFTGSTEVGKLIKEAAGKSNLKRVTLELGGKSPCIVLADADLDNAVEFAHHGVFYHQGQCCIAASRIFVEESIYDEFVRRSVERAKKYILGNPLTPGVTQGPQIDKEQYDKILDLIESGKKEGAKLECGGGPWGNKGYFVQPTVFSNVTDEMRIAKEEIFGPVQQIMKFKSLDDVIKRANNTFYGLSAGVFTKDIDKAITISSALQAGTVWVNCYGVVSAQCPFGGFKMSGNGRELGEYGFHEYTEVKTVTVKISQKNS
ALOX12 inhib – blocks human 12-lipoxygenase activity. purified 12-hLO, xylenol orange hydroperoxide absorbance. hit rate 0.12% among 150,000. P18054. Potency, µM (doses to about 57.1 µM), most hits filed as inhibitors; active = well fitted inhibition curve with a large enough effect; inconclusive = small, poorly fitted or top-dose-only effect; note: nearly all actives have a fitted effect of over 55% in size
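Purified human 12hLO (150 nM), preincubated 15 min with compound, then 40 uM arachidonic acid for 30 min, room temperature, Hepes pH 7.0 with 0.01% Triton X-100. Hydroperoxide detected by ferrous iron/xylenol orange; 573/405 nm absorbance ratio gives reaction progress.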
Numbers stand for hits; - = inactive; ? = inconclusive; . = no result shown; [ ] = remark or other dose. Unless noted, calls come from the whole dose curve; as a rule, active = well fitted inhibition curve with a large enough effect (not every such curve was filed as active); inconclusive = small, poorly fitted or top-dose-only effect, or another doubt; inactive = no such curve, though single readings can be large or run the other way.

SMILES	HPGD block	LMNA splice mod	PNC assembly inh	ALDH1A1 inh	ALOX12 inhib
CCOc1ccc(NS(=O)(=O)c2ccc3[nH]cc(C(=O)N(CC)CC)c(=O)c3c2)cc1	?	-	-	?	16µM
COc1ccc(N2C(=O)C3CCCCC3C2=O)cc1NC(=O)c1ccccc1 (centres undefined)	.	?	.	0.891µM	.
CCCCN(C(=O)CCC(=O)O)C1CC(=O)N(c2ccc(OCCC)cc2)C1=O (centres undefined)	-	-	-	-	-
CCCCCC/C=C1\CC(C(=O)OCC)Oc2ccccc21 (centres undefined) (tested in a mixture with another compound)	-	.	.	-	-[0.00818 µM]
CSc1nc(-c2ccco2)nn1C(=O)c1ccco1	-	-	-	-	-
COCCN(C(=O)Cc1cccs1)c1nnc(-c2ccncc2)s1	-	-	-	13µM	-
CCOC(=O)CCc1c(C)nc(SCCCn2c(=O)[nH]c3ccccc32)c(C#N)c1C	16µM	-	-	32µM	-
Cc1cc(=O)[nH]c(=S)n1-c1ccccc1	-	-	-122.4	?	-
CCOc1ccc(-n2c(SCC(=O)Nc3ccc(F)cc3)nc3c([nH]c4ccccc43)c2=O)cc1	.	-	.	.	.
O=C(O)CSC1CC(=O)N(c2cccc(Cl)c2)C1=O (centres undefined)	-	-	?	10µM	-
CC1CCN(CC2CCN(C(=O)Nc3ccc(Br)cc3F)CC2)CC1	.	-	.	.	.
CN(C)S(=O)(=O)c1ccc2c(c1)nc(CCC(=O)NCC1CCCCC1)n2C	-	?	-	?	-
O=S(=O)(c1ccccc1)c1nc(-c2ccco2)oc1NCCN1CCOCC1	-	-	-	14µM	-
COc1ccc(OC)c(S(=O)(=O)N2CCC(C(=O)NCCc3ccccc3)CC2)c1	-	-	-	5µM	-
CC(C)(C)C(=O)CC1(O)C(=O)N(Cc2ccc(Cl)cc2)c2ccccc21 (centres undefined)	-	-	-	?	-
Cc1ccc(-c2nc3scc(CCNS(=O)(=O)c4ccc(C)c(C)c4)n3n2)cc1	.	-	.	.	.
CCOC(=O)c1[nH]c(CSc2nnc(-c3ccncc3)n2CCOC)c(C(=O)OCC)c1C	-	-	?	-	-
O=C(Nc1ccccc1CC[N+](=O)[O-])N1CCN(c2ccccc2)CC1	.	-	.	8.91µM	.
Cc1occc1C(=O)N/N=C/C1=C(N2CCOCC2)C(=C\c2ccc(Cl)cc2)/CC1	-	-	-	?	-
CCOC(=O)c1ccccc1NC(=O)N(Cc1ccco1)C1CCN(C(C)=O)CC1	.	-	.	.	.
Cn1cccc1C(=O)N1CCC2(CCN(C(=O)Nc3cccc(C#N)c3)CC2)CC1	-	.	.	-	-
O=C(C1CCN(c2nnnn2-c2ccccc2)CC1)N1CCN(c2ccccc2)CC1	-	-	-	10µM	-
CC(=O)N1CCCc2cc(S(=O)(=O)N(C)CC(=O)Nc3ccc(C)cc3C)ccc21	.	-	.	.	.
COc1ccc(C(C[N+](=O)[O-])C2(c3ccc(OC)c(OC)c3)C(=O)c3ccccc3C2=O)cc1 (centres undefined)	-	?	-	?	-
C=CCOc1ccc(Br)cc1/C=N/O	4.5µM	-	-	?	-
SMILES	HPGD block	LMNA splice mod	PNC assembly inh	ALDH1A1 inh	ALOX12 inhib
COc1ccc(CNC(=O)c2cnc3sc(N4CCCC4)nn3c2=O)c(OC)c1	.	-	.	.	.
Cc1cc(CC(C)C)n(-c2nc3ccccc3c(=O)n2OCc2ccccc2)n1	-	-	-	-	-
N#CCCn1c(=O)c(-c2cccs2)nc2cnc(Oc3cccc(Cl)c3)nc21	?	.	.	?	-
COc1ccc(C(CNC(=O)c2oc3ccc(C)cc3c2C)N2CCOCC2)cc1 (centres undefined)	.	-	.	.	.
CCOC(=O)c1[nH]c(C)c(CCC(=O)Nc2ccc(C(C)=O)cc2)c1C	.	-	.	.	.
CCN(CC(=O)Nc1c(C(=O)OC)[nH]c2ccc(C)cc12)c1ccc2c(c1)OCO2	.	-	-119	14µM	-
COC(=O)CCS(=O)(=O)c1cc(Cl)ccc1Cl	-	-	-138	-	-
CCOc1ccc(S(=O)(=O)N(C)c2ccc(OCC(=O)N3CCOCC3)cc2)cc1	-	-	-	-	-
CCc1ccccc1-n1c(SCC(=O)N2CCCC2)nc2[nH]ncc2c1=O	.	-[9.22 µM]	.	?	.
Cc1ccccc1Cn1ccn(-c2ccc(F)c(F)c2)c(=O)c1=O	.	-	.	.	.
CC(C)(C)c1cc(C(c2cccnc2)N2CCN(CCO)CC2)cc(C(C)(C)C)c1O (centres undefined)	14.1µM	?	-	?	-
COc1ccc(-n2c(Cc3cccn3C)nnc2SCC(=O)Nc2ccc(Cl)cc2)cc1	-	-	?	4µM	-
Cc1cc2c(n1-c1ccc(C(=O)NCc3cccc(Br)c3)cc1)CCC(C)C2 (centres undefined)	.	-	.	.	.

Bioassay records (PubChem BioAssay)
